An excerpt weighted towards active compounds, which were near 3.4% of everything screened.
PP5 primary = inhibitors of human protein phosphatase 5 (PP5) | P53041 | purified PP5c, OMFP substrate fluorescence | inhibition, % at 6.7 µM | 0.18% of 320,000 active;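 active = inhibition above the campaign's mean inhibition across all tested compounds plus 3 SD, cut at about 9.5% in these data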
Target sequence (P53041 whole entry, looked up): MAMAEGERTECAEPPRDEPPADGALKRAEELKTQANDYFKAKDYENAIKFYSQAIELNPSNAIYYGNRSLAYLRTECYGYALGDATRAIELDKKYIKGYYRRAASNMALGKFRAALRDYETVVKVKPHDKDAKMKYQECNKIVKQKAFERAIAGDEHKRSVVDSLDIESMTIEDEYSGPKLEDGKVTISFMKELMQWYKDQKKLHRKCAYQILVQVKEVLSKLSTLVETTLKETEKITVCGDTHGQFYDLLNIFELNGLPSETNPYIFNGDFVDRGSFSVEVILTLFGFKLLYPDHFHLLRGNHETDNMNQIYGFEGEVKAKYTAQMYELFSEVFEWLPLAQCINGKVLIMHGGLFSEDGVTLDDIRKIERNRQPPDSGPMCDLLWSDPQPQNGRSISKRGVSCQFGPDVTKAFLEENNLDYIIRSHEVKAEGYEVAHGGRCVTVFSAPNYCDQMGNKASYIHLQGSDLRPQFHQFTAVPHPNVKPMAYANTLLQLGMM
PP1 counter = blocks human PP1-alpha phosphatase, a PP5 counter-screen; P62136; inhibition, % at 6.7 µM; 0.9% of 320,000 active; AID 2235; purified PP1alpha, OMFP fluorescence;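 active = inhibition above the mean inhibition of all tested compounds plus 3 SD, computed separately for each screening campaign, cut at about 15% in these data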
pPAFAH inh = inhibitors of human plasma PAF acetylhydrolase (pPAFAH) | Q13093 | inhibition, % at 3.39 µM | 1.5% of 330,000 active | recombinant pPAFAH, FP-rhodamine probe fluorescence polarization | AID 463082;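 active = inhibition above the mean inhibition across the screen plus 3 SD, cut at about 25% in these data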;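 note: inhibitors block binding of the rhodamine activity-based probe so polarization drops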
PAFAH1B2 inh = PAFAH1B2 (human) inhibition; AID 492953; inhibition, % at 3.39 µM; recombinant PAFAH1B2, FP-rhodamine activity probe, fluorescence polarization; 1.2% of 340,000 active; P68402;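 active = inhibition above the mean of all tested compounds plus 3 SD, cut at about 24% in these data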
Target sequence (P68402 whole entry, looked up): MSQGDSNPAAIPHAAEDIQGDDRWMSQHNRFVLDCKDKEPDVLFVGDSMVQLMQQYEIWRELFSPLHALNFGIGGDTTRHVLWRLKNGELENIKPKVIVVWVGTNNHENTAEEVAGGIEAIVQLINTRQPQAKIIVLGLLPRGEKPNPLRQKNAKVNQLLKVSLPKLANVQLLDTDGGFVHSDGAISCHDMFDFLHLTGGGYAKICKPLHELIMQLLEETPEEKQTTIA
PAFAH2 FP inh = PAFAH2 (human) inhibition | Q99487 | recombinant PAFAH2, FP-rhodamine activity probe, fluorescence polarization | inhibition, % at 3.39 µM | 0.99% of 340,000 active | AID 492956;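 active = inhibition above the mean over all tested compounds plus 3 SD, cut at about 30% in these data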;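 note: inhibitors block probe labeling of enzyme so polarization drops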
PAFAH1B3 FP inh = blocks human PAF acetylhydrolase 1B catalytic subunit 3; inhibition, % at 3.39 µM; AID 492972; 0.28% of 340,000 active; recombinant PAFAH1B3, FP-rhodamine probe, fluorescence polarization;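 active = inhibition above the screen-wide average of all tested compounds plus 3 SD, cut at about 25% in these data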
PAFAH2 confirm = confirmation of human PAFAH2 inhibitors; shares compounds with PAFAH2 FP inh; recombinant PAFAH2, FP-rhodamine activity probe, fluorescence polarization; inhibition, % at 3.39 µM; 65% of 2,300 active; AID 493030;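 active = mean inhibition over three repeats above a set limit taken from the earlier primary screen, cut at about 30% in these data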;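 note: inhibitor blocks binding of rhodamine activity probe so polarization falls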
PAFAH1B3 conf FP = confirmation of human PAFAH1B3 inhibitors | 30% of 390 active | shares compounds with PAFAH1B3 FP inh | recombinant PAFAH1B3, FP-Rh activity-based probe, fluorescence polarization | inhibition, % at 3.39 µM;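 active = average inhibition over triplicate runs above the hit cutoff set in the earlier primary screen, cut at about 25% in these data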
Large screens that a line does not name were inactive (follow-up assays come after a bar, where shown); ! = not active in a repeat.

S=C(Nc1ccc2nsnc2c1)N1CCCCC1	PAFAH1B3 FP inh 51 | PAFAH1B3 conf FP inactive
COc1ccccc1CC(=O)Nc1cc(Cl)ccc1O	PAFAH2 FP inh 83 | PAFAH2 confirm 80
Cc1sc2nc(-c3cccs3)oc(=O)c2c1C	PAFAH2 FP inh 63 | PAFAH2 confirm 67
Cn1cnnc1Sc1ccc(C(=O)OCC(=O)Nc2ccccc2)cc1[N+](=O)[O-]	PAFAH2 FP inh 59 | PAFAH2 confirm 41
Cc1cccc(C2Nc3cccc4cccc(c34)N2)c1	PAFAH1B3 FP inh 31 | PAFAH1B3 conf FP inactive
O=C(Nc1ccc(N2CCOCC2)cc1)c1ccc2nc(-c3ccco3)c(-c3ccco3)nc2c1	none
CCN(CC)CCc1nc(-c2ccccc2)no1	PAFAH1B3 FP inh 29 | PAFAH1B3 conf FP 34
COc1ccc(C(=O)O/N=C(/c2ccccc2)c2ccncc2)cc1OC	PAFAH2 FP inh 74 | PAFAH2 confirm 80
Cc1c(C)c(C)c(CN2CCSCC2)c(C)c1C	none
COc1ccc(CN2C(=O)c3cccnc3C2=O)cc1S(=O)(=O)NC(C)C	none
CC(C)n1c(=O)c2c(O)cc(=O)oc2c2ccccc21	none
CC(=O)c1c(C)[nH]c(C(=O)Nc2ccc(Cl)c(S(=O)(=O)N3CCOCC3)c2)c1C	PAFAH1B3 FP inh 28 | PAFAH1B3 conf FP inactive
Cc1cc(NC(=O)CSc2nc(=O)n3cccc(C)c3n2)no1	none
Cc1ccc(NC2=CC(=O)C(=O)c3ccccc32)c(C)c1	PAFAH1B3 FP inh 40 | PAFAH1B3 conf FP inactive
CCCc1cc(=O)n2[nH]c(Cc3ccccc3)nc2n1	PAFAH2 FP inh 31 | PAFAH2 confirm inactive
Cc1nn(C2CCS(=O)(=O)C2)c(Cl)c1/C=C/C(=O)OCC(=O)Nc1ccccc1[N+](=O)[O-] (stereo not drawn)	PAFAH2 FP inh 75 | PAFAH2 confirm 74
CC(=O)N(/N=C1\Sc2ccccc2C1=O)c1cccc(C)c1	PAFAH1B3 FP inh 42 | PAFAH1B3 conf FP 54
Cc1ccc(/C=C/C(=O)OCC(=O)NCCc2ccc(S(N)(=O)=O)cc2)o1	none (no result: PP5 primary, PP1 counter)
COc1cc(NCCCCCCCN)c2ncccc2c1	none
O=C(c1cccc(C(=O)N2CCN(c3ncccn3)CC2)c1)N1CCN(c2ncccn2)CC1	none
ON=C1c2ccccc2-c2ccccc21	PAFAH1B3 FP inh 35 | PAFAH1B3 conf FP 28
C=CC(=O)Nc1ccc(Br)cc1	PAFAH1B3 FP inh 63 | PAFAH1B3 conf FP 57
COc1ccc(NC(=O)CN(C)C(=O)c2ccc3c(c2)NC(=O)CS3)cc1	none
N#Cc1ccccc1COC(=O)c1ccc2c(c1)OCO2	none
Cc1ccc(SC2=C(Sc3ccc(C)cc3)C(=O)c3ccccc3C2=O)cc1	PAFAH1B3 FP inh 38 | PAFAH1B3 conf FP 35
COc1ccc(C)cc1S(=O)(=O)N(CC(=O)Nc1cccc([N+](=O)[O-])c1)c1ccccc1	none
O=c1oc(/C=C/c2ccccc2)nc2sc3c(c12)CCC3	PAFAH2 FP inh 66 | PAFAH2 confirm 60
CCCc1nc2ccccc2c(C(=O)OCC(=O)Nc2c(C)n(C)n(-c3ccccc3)c2=O)c1CC	none
CCOC(=O)COc1cc2c(C(=O)OCC)c(C)oc2cc1Br	none
N#Cc1cc2ccc(N3CCOCC3)cc2cc1C#N	PAFAH1B3 FP inh 60 | PAFAH1B3 conf FP inactive
CCOC(=O)c1csc(NC(=O)c2ccc(OCC)cc2)n1	none
CCOc1ccc(N(CC(=O)NCc2ccc(Cl)cc2)S(=O)(=O)c2c(C)noc2C)cc1	none
Oc1ccc2c(c1)OCC1(O)Cc3cc(O)c(O)cc3C21 (stereo not drawn)	PAFAH2 FP inh 34 (no result: PP5 primary, PP1 counter, pPAFAH inh) | PAFAH2 confirm inactive
COc1cc(Cl)c(NC2=CC(=O)C(=O)c3ccccc32)c(OC)c1	PAFAH1B3 FP inh 35 | PAFAH1B3 conf FP 29
Cc1ccc(NC(=O)C2(c3ccccc3)CCCC2)nc1	none
Cc1ccc(S(=O)(=O)N2CCOCC2)cc1NC(=O)COC(=O)c1ccc(OCc2c(C)noc2C)cc1	PAFAH2 FP inh 44 | PAFAH2 confirm 51
O=S(=O)(Nc1c(S(=O)(=O)c2ccccc2)c2nc3ccccc3nc2n1C1CCCCC1)c1ccccc1	PAFAH1B3 FP inh 60 | PAFAH1B3 conf FP inactive
Cc1ccc(OCC(=O)Nc2ccc([N+](=O)[O-])cc2)cc1	none
COc1ccc(CN(C)CC(=O)NC2CCCc3ccccc32)cc1OC (stereo not drawn)	none
CC(C)(C)NCC(O)COc1cccc2c1C[C@H](O)[C@H](O)C2 (stereo partly drawn)	PAFAH1B3 FP inh 33 | PAFAH1B3 conf FP inactive
CCCc1cc(C(=O)N2CCCC(Cc3cccc(Cl)c3)(C(=O)OCC)C2)n(C)n1 (stereo not drawn)	none
CCCNC(=O)COC(=O)c1ccc(N2CCCC2)c([N+](=O)[O-])c1	PAFAH2 FP inh 65 | PAFAH2 confirm 51
NC(=O)c1ccccc1NC(=O)Nc1ccc(F)c(Cl)c1	none
CC(C)CN(CC(C)C)C(=O)Cc1coc2ccc3ccccc3c12	none
CC(C)C(OC(=O)c1cccs1)C(=O)NCc1ccc(F)cc1 (stereo not drawn)	none
O=C(COC(=O)c1cnccn1)Nc1cc(S(=O)(=O)N2CCOCC2)ccc1Cl	none (no result: PP5 primary, PP1 counter)
O=C(CC1CCCC1)Nc1ccc(Br)cc1	none
Cc1cc(C)c2oc(C(=O)Nc3ccc(S(=O)(=O)Nc4nccs4)cc3)cc(=O)c2c1	none
CC(C)(C)c1ccc(NC(=O)COC(=O)c2ccc(CN3CCCC3=O)cc2)cc1	PAFAH2 FP inh 61 | PAFAH2 confirm 51
CCCN1CCC(=O)N(CCOc2ccccc2)CC1	none
CC(C)(C)c1ccc(NC(=O)COC(=O)c2ccc([N+](=O)[O-])s2)cc1	PAFAH1B3 FP inh 38 | PAFAH1B3 conf FP inactive
COc1ccc(-c2c(C)nn3c(-c4ccccc4)cc(C)nc23)cc1	none
Cc1ccc(S(=O)(=O)NC(Cc2ccccc2)C(=O)NN)cc1 (stereo not drawn)	none
O=C(CNc1ccccc1)N/N=C/c1ccc2c(c1)OCO2	none
O=C(CSc1nnc(-c2ccccc2)n1Cc1ccco1)Nc1ccc(S(=O)(=O)N2CCCC2)cc1	none
C/C(=N\NC(=O)c1ccc(Cl)c(Cl)c1)c1ccc(Br)s1	none
COc1ccccc1N1CCN(CCCCOc2c(OC)cccc2OC)CC1	none
c1cc2c3c(cccc3c1)NC(c1ccc3c(c1)OCO3)N2	PAFAH1B3 FP inh 28 | PAFAH1B3 conf FP inactive
CCn1nnc(NC(=O)C(C)(c2ccccc2)c2ccccc2)n1	none
CCN(CC)S(=O)(=O)c1ccc(NC(=O)COC(=O)c2ccc(Br)o2)cc1	none
COc1cccc(/C=C/C(=O)OCC(=O)NCCC2=CCCCC2)c1OC	PAFAH2 FP inh 66 (no result: PP5 primary, PP1 counter) | PAFAH2 confirm 55
COc1cc(/C=N/NC(=O)c2ccncc2)ccc1OCC(=O)Nc1ccccc1	none
Cc1c(Cl)cnc(NC(=O)COC(=O)c2ccc3ncsc3c2)c1Cl	PAFAH2 FP inh 47 | PAFAH2 confirm 36
COc1ccc(OC)c(NC(=O)COC(=O)/C=C/c2ccccc2Cl)c1	none
Cc1cc(C)cc(OCC(=O)OCC(=O)Nc2ccc(Cl)cn2)c1	none

Compound activity deposited in PubChem BioAssay by The Scripps Research Institute Molecular Screening Center.
